Assay results from PubChem BioAssay (NCI).
Compounds without any hit were thinned out: in the full panel of roughly 83,000, 20% have a hit.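 A percent growth of 40 corresponds to 60% growth inhibition; 0 means no net growth; -100 means all cells died. Active threshold: below 10.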 Active and inactive are the calls of the source.

What follows are compounds tested on LOX IMVI melanoma (assay: NCI-60 one-dose screen, 48 h (100 = growth as untreated, 0 = no growth, -100 = all killed)). Details: 10 µM unless noted.
O=Cc1ccc([N+](=O)[O-])s1 was tested, and the growth was 85.8% (inactive).
For CC(C)(C)n1cc(-c2ccnc(NCCCNS(=O)(=O)c3ccc(F)cc3)c2)c(-c2cccc(F)c2)n1, the growth was 33.7% (inactive).
For O=C1C(Cl)=C(Nc2ccc(O)cc2)C(=O)N1Cc1ccc(Cl)cc1, the growth was 57.7% (inactive).
In the case of COc1cc(CNC(=O)CCCC/C=C/C(C)C)ccc1OCc1nnc(Nc2ccc([N+](=O)[O-])cc2)o1, the growth is reported as 55.2% (inactive).
In the case of O=C(N/N=C/c1ccc(F)cc1)c1ccc(C(F)(F)F)nc1Nc1cccc(C(F)(F)F)c1, the growth is reported as -23.7% (active).
In the case of C=C(C)[C@@H]1CC[C@]2(C(=O)NCCNCCN)CC[C@]3(C)[C@H](CC[C@@H]4[C@@]5(C)C/C(=C/c6ccncc6)C(=O)C(C)(C)[C@@H]5CC[C@]43C)[C@@H]12, the growth is reported as 96% (inactive).
With O=C(COc1ccc(-c2nc3ccccc3[nH]2)cc1)N=Nc1c(O)[nH]c2ccc(Cl)cc12 the growth was 60.7% (inactive).
In the case of C/C(=N/O)c1ccc(F)cc1, the growth is reported as 69.5% (inactive).
In the case of COc1ccc(C2=Nc3c/c(=C\c4c(O)[nH]c5ccc(Cl)cc45)ccc3=N2)cc1, the growth is reported as 9.27% (active).
In the case of CCOC(=O)c1cnc2ccccc2c1Cl, the growth is reported as 86.2% (inactive).
CCCc1cc(NC)nc(S(=O)(=O)CC)n1 was tested, and the growth was 103% (inactive).
For COc1ccc(/C=C2\C(=O)N=C3N2NC(c2cc(Br)ccc2O)C=C(C)N3c2ccccc2)cc1 (centres undefined), the growth was 95% (inactive).
O=S(=O)(NCCNc1nccc(-c2c(-c3cccc(F)c3)nc3occn23)n1)c1ccc(Br)cc1 was tested, and the growth was 75.9% (inactive).
In the case of CCn1cc(C(=O)N/N=C/c2cccs2)c(=O)c2cc(F)c(N3CCNC(C)C3)c(F)c21 (centres undefined), the growth is reported as -84.1% (active).
